Our source for the max response and Potency values is PubChem BioAssay AID651814 (National Center for Advancing Translational Sciences (NCATS), 2012).

The whole screen tested about 2,100 compounds, of which about 590 (28%) were called active. Inconclusive results (about 42%) are left out. Calls follow the shape of the dose curve; as a rule, active = well fitted inhibition curve with a large enough effect; inconclusive = small, poorly fitted or top-dose-only effect; inactive = flat fitted curve, though single readings scatter. This is one part of the list.
Potency is read from the fitted curve at half-maximal effect.

The test deals with DNA dC->dU-editing enzyme APOBEC-3F (Homo sapiens) (UniProt Q8IUX4). Description: qHTS for inhibitors of Vif-A3F interactions: Cherry picks. Also: nearly all actives have a fitted effect of over 70% in size.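 As to max response: % of control where 0% means no effect; active compounds raise eYFP fluorescence by blocking Vif-driven A3F loss.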 Particulars: HeLa A3F-eYFP + Vif (tagged APOBEC3F with the HIV-1 protein that degrades it), eYFP fluorescence, 24 h. The text has this: The recent discovery and characterization of host restriction factors, which provide a potent defense to invading retroviruses, has provided new targets for antiviral drug development. APOBEC3G (A3G) and APOBEC3F (A3F) are potent cytidine deaminases that block HIV-1 replication; HIV-1 expresses the Vif protein, which counteracts A3G and A3F by binding to them and inducing their proteasomal degradation. The Vif-A3G and Vif-A3F interactions provide two potential targets for development of small molecules which can interfere with the ability of Vif to degrade A3G or A3F. […] To identify inhibitors that can interfere with Vif mediated degradation of A3G and A3F, we have developed Hela cell lines that stably express A3G or A3F tagged with eYFP at the C-terminal end (A3G-eYFP or A3F-eYFP, respectively) and Vif. In the absence of an inhibitor, Vif induces degradation of A3G-eYFP and A3F-eYFP, and the cells are not fluorescent. In the presence of an inhibitor, it is expected that Vif will be unable to degrade A3G-eYFP and/or A3F-eYFP, resulting in an increase in yellow fluorescence. In this assay, Vif A3F was screened against the cherry picks ordered from the MLSMR. NIH Chemical Genomics Center [NCGC] NIH Molecular Libraries Probe Centers Network [MLPCN] MLPCN Grant: MH093245 Assay Submitter (PI): Vinay Pathak, National Cancer Institute
DNA dC->dU-editing enzyme APOBEC-3F (Homo sapiens), sequence (Q8IUX4 whole entry, looked up): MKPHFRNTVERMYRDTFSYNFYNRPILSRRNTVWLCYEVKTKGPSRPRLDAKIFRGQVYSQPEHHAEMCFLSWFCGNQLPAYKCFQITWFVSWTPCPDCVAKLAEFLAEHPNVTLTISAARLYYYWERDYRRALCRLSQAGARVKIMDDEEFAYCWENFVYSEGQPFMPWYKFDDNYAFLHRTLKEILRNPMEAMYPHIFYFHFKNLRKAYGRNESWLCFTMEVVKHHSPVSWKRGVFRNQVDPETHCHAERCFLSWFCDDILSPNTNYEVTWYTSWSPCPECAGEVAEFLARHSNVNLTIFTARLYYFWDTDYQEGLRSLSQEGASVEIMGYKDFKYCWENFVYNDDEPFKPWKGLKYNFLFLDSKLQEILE
A3F-Vif cells were harvested from T225 flask and resuspended in phenol free OPTI-MEM medium with 5% FBS. Then 5 uL of 140,000 cells/mL resuspended cells was dispensed into each well of low base Aurora COC 1,536-well plates (black walled, clear bottom) using a Multidrop Combi dispenser. After overnight culture at 37 deg C with 5% CO2, a total of 23 nL of compounds at 5 selected concentrations from the NPC or positive control (2 mM stock of MG132) in DMSO was transferred to each well of the assay plate using a pintool (Kalypsys, San Diego, CA), and the plates were further incubated at 37 deg C with 5% CO2 for 24 hours. After that, the plates were measured on Acumen Explorer (TTP Lab Tech). The fluorescence was detected by 488 nm/Ex and […].
For `Cc1ccc(NC(=S)N/N=C2\CCCCC2C)cc1` (stereo not given), the max response is 0.346% (inactive).
On the same count and under the same terms, with `CCOC(=O)COn1c(=O)c(-c2ccc(Br)cc2)[n+]([O-])c2ccccc21` the figure was 3.1% (inactive); with `CC(C)(C)c1ccc(OCC(=O)Nc2ccc3c4c(cccc24)C(=O)NC3=O)cc1`, 5.82% (inactive).
With `CC(C)CN(CC(C)C)c1ccc(/C=C/c2ccnc3ccccc23)cc1`, the Potency was 20.6 µM (active).
Still for that read-out and setting: with `COc1cc(/C=C(/C#N)c2nc3ccccc3[nH]2)ccc1OCC(=O)Nc1ccccc1C(C)C` the figure was 16.4 µM (active).
Same read-out and setting: the value for `COc1ccc(C(=O)/C=C/Nc2ccc([N+](=O)[O-])cc2C)c(OC)c1` was 13 µM (active).
For the compound `O=C1/C(=C/c2ccc([N+](=O)[O-])cc2)Oc2cc(O)ccc21`, the max response is -5.76% (inactive).
As for `COc1ccccc1N1N=C(c2ccc([N+](=O)[O-])cc2)CC1c1ccccc1` (stereo not given), the Potency was 1.12 µM (active).
Consider `CCOC(=O)N1CCc2c(sc3c2C(=O)NC(c2ccc(N(C)C)cc2)N3)C1` (stereo not given), for which the Potency was 20.6 µM (active).
With `COc1ccc(N=Cc2c(O)c3ccccc3n2C(C)=O)cc1`, the Potency was 20.6 µM (active).
For the compound `CN(C)c1ccc(/C=C/c2ccnc3c(Cl)ccc(Cl)c23)cc1`, the Potency was 6.51 µM (active).
For the compound `C=CCN1C=CC(=C/C=C(/C#N)C(=O)OCC)C=C1`, the max response is -21.4% (inactive).
Turning to `CC(=O)c1cccc(-c2ccnc3c2CC(C(=O)Nc2cccc(NS(C)(=O)=O)c2)O3)c1` (stereo not given), the max response is -25.6% (inactive).
As to `CCC(=O)OCc1cnc(C)c2oc(=O)c(C(=O)Nc3ccccc3C(F)(F)F)cc12`, the max response is -0.08% (inactive).
On the same count and under the same terms, with `Oc1ccc(C2=NNC(=NCc3ccc4c(c3)OCO4)SC2)c(O)c1` the figure was -25% (inactive).
Take `Cc1ccc(CN(C(=O)c2ccccc2F)c2ccccn2)o1`: the max response is -5.38% (inactive).
On the same count and under the same terms, the value for `COc1cc(NC(=O)c2ccco2)c(C(=O)OCC(=O)c2c[nH]c3ccccc23)cc1OC` was -11.7% (inactive); that for `CC(=O)Nc1cccc(-c2ccnc3c2CC(C(=O)Nc2ccc(Cl)cc2)O3)c1` (stereo not given) was -18.1% (inactive).
Turning to `CC1(C)CC(=O)C(C=Nc2cc(C(=O)c3ccccc3)ccc2N)=C(O)C1`, the max response is -20.7% (inactive).
The same measure, in the same setting: the value for `O=C(C(=O)N1CCN(c2ccccc2Cl)CC1)c1c[nH]c2ccccc12` was 2.85% (inactive).
As for `NC(=S)N/N=C\c1ccc(-c2cccc(Cl)c2Cl)o1`, the max response is -18.7% (inactive).
Consider `O=c1c(Cl)c2oc3ccccc3nc-2c2ccccc12`, for which the Potency is 18.4 µM (active).
`COc1cc(N2CCCC2)c(OC)cc1/C=C1/NC(=S)NC1=O`: the Potency is 3.53 µM (active).
On to `COc1ccc2nc3sc(C(=O)Nc4cc(Cl)c(OC)cc4OC)cc3cc2c1`, for which the max response was -28.2% (inactive).
Take `CC(=O)Oc1cccc(N2C(=O)c3cccc4c([N+](=O)[O-])ccc(c34)C2=O)c1`: the Potency is 14 µM (active).
On the same count and under the same terms, with `COc1cccc(-c2ccc3c(N)c(C(=O)c4ccc(Br)cc4)sc3n2)c1` the figure was 10.3 µM (active).
For `CC(C)c1ccc(NC(=O)Nc2cnccn2)cc1`, the max response is -23.5% (inactive).
For the compound `FC(F)(F)c1ccccc1NC(=S)NN=C1CCCCCC1`, the max response is 0.807% (inactive).
With `O=[N+]([O-])c1ccc(N/N=C/c2c[nH]c3ccccc23)c(S(=O)(=O)Nc2ccc(Cl)cc2)c1`, the Potency is 18.4 µM (active).
Take `COc1ccc(-c2cc(NC=O)c3ncc(-c4ccc(OC)c(OC)c4)n3c2)cc1OC`: the Potency was 7.04 µM (active).
In the case of `COc1ccc(NC(=O)c2sc3nc4c(cc3c2N)CN(Cc2ccccc2)CC4)c(OC)c1`, the Potency was 20.6 µM (active).
As for `CN(C)c1ccc(/C=C/c2cnnc3ccccc23)cc1`, the Potency was 20.6 µM (active).
On the same count and under the same terms, the value for `CCN(CC)C(=O)Cn1c(C)c(/C=C/c2cc[n+](C)cc2)c2ccccc21` was 11.2 µM (active); that for `C=C(NC(=O)C(=C)NC(=O)c1csc(C2=NC3c4csc(n4)C4NC(=O)c5csc(n5)C(C(C)(O)C(C)O)NC(=O)C5CSC(=N5)/C(=C/C)NC(=O)C(C(C)O)NC(=O)c5csc(n5)C3(CC2)NC(=O)C(C)NC(=O)C(=C)NC(=O)C(=C)NC(=O)C(C(C)C)NC2C=Cc3c(C(C)O)cc(nc3C2O)C(=O)OC4C)n1)C(N)=O` (stereo not given) was 12.5 µM (active).
Still for that read-out and setting: the value for `Cc1cccc2[nH]cc(/C=C3/C=Nc4ccccc43)c12` was 23.1 µM (active).
Turning to `Cc1c(C(=O)Nc2cnccn2)oc2ccccc12`, the max response is -18.9% (inactive).
As to `CCN1C(=S)SC(=O)C1=C1C=C(C)N(Cc2ccco2)C(C)=C1`, the Potency is 17.7 µM (active).
Same read-out and setting: with `Cc1ccc(-c2cn3nc(-c4ccccc4)c(-c4ccccc4)nc3n2)cc1` the figure was 18.4 µM (active); with `CN(C)c1ccc(/C=C2/C[N+](C)(C)C/C(=C/c3ccc(N(C)C)cc3)C2=O)cc1`, 2.59 µM (active).
As to `CNC(=S)N/N=C(\C)c1ccc(Cl)s1`, the max response was -3.1% (inactive).
Same read-out and setting: with `Cc1ccc2nc(-c3ccccn3)c(Nc3ccccc3C)n2c1` the figure was -2.29% (inactive).
Regarding `CCCN(CCC)c1ccc(/C=C/c2ccnc3ccccc23)cc1`, the Potency was 7.31 µM (active).
With `O=C1c2ccccc2C(=O)c2cc(N3CCCCC3)ccc21`, the Potency is 8.86 µM (active).
Turning to `Cc1ccc2nc(/C(C#N)=C/c3ccc(-c4ccc(C(=O)OC(C)C)cc4)o3)[nH]c2c1`, the Potency is 2.06 µM (active).
Take `CCCn1nnc(NC(=S)NC(=O)c2ccccc2OC)n1`: the max response is 0.308% (inactive).
